According to PubChem BioAssay (NCI):
About 83,000 compounds went through this panel and 20% of them were active in at least one assay; those are over-represented in the sample as a whole.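 Results are percent growth after 48 hours of single-concentration exposure. 100 means growth as in untreated cells, lower positive values show inhibition; negative values down to -100 show cell death.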 Active and inactive are the calls of the source. The calls were made as follows: active = growth percent below 10; inactive = the rest.

Experiments:
Assay in all cases: NCI-60 one-dose screen, 48 h (100 = growth as untreated, 0 = no growth, -100 = all killed)
Settings in all cases: 10 µM unless noted
[1] = system: HCT-15 colon
[2] = system: HT29 colon
[3] = system: SNB-75 CNS
[4] = system: SNB-19 CNS
[5] = system: U251 CNS
[6] = system: PC-3 prostate
[7] = system: SK-MEL-5 melanoma
[8] = system: UACC-62 melanoma
[9] = system: LOX IMVI melanoma
[10] = system: SK-MEL-28 melanoma
[11] = system: SK-MEL-2 melanoma
[12] = system: EKVX NSCLC
[13] = system: SN12C renal
[14] = system: UO-31 renal
[15] = system: TK-10 renal
[16] = system: ACHN renal
[17] = system: CAKI-1 renal
[18] = system: A498 renal
[19] = system: CCRF-CEM leukemia
[20] = system: MOLT-4 leukemia

Measured: growth

CC1=C([Se]CC(OC(=O)CC[Se]c2ccccc2)C(=O)NC(C)(C)C)C(=O)c2ccccc2C1=O (stereo not given)
active: [1] 4.43% | [2] 5.28% | [3] -89.2% | [4] -88.1% | [5] -36% | [6] -36% | [7] -97.4% | [8] -76.4% | [9] -0.738% | [10] -92.2% | [11] 9.93% | [12] -65.4% | [13] -62.5% | [14] -12% | [15] -89.8% | [16] -55.5% | [17] -34.3% | [18] -26.4% | [19] -10.8% | [20] -31.6%

CC1(C)COB(OCC(C)(C)COB2OCC(C)(C)CO2)OC1
inactive: [1] 108% | [2] 110% | [3] 107% | [4] 110% | [5] 98.2% | [6] 94.2% | [7] 93.2% | [8] 106% | [9] 96% | [10] 113% | [11] 113% | [12] 104% | [13] 104% | [14] 87.7% | [15] 102% | [16] 108% | [17] 102% | [18] 100% | [19] 101% | [20] 108%

C=C1C(=O)O[C@H]2[C@H]1CC/C(Cn1cc(-c3ccccc3)nn1)=C\CC[C@@]1(C)O[C@@H]21
inactive: [3] 64.2% | [4] 68.1% | [5] 50.2% | [6] 37.3% | [7] 21% | [12] 72.1% | [18] 46.6%
active: [1] -70.4% | [2] -58.3% | [8] -45.2% | [9] -84.7% | [10] -26.9% | [11] 6.62% | [13] 6.55% | [14] -75.1% | [15] -72.1% | [16] -40.7% | [17] -62.8% | [19] -20.7% | [20] -13.8%

Nc1nc2ccccc2c2c(=O)c3cccc(Cl)c3sc12
inactive: [1] 59% | [2] 92.7% | [3] 89.2% | [4] 92.6% | [5] 77.3% | [6] 78.5% | [7] 96.3% | [8] 85.7% | [9] 90.2% | [10] 108% | [11] 108% | [12] 83.8% | [13] 82.4% | [14] 75.4% | [15] 83.6% | [16] 86.8% | [17] 79% | [18] 122% | [19] 96.3% | [20] 104%

COc1ccc(/C=C(\C#N)n2nnc3ccc(Cl)cc32)cc1
inactive: [1] 38.9% | [2] 26.3% | [3] 20.4% | [4] 55.2% | [5] 61.7% | [6] 63.7% | [7] 81.7% | [8] 62.3% | [9] 56.9% | [10] 71.4% | [11] 62.9% | [12] 90% | [13] 52.4% | [14] 50.2% | [15] 77.6% | [16] 45.6% | [17] 46.3% | [18] 79.7% | [19] 45.5% | [20] 83.7%

CC(C)c1ccc(Cc2cnc(NC(=O)c3cc(Br)cs3)s2)cc1
active: [2] 7.43% | [3] -3.65%
inactive: [1] 21.6% | [4] 42.9% | [5] 18.6% | [6] 26.7% | [7] 10.1% | [8] 42.5% | [9] 41.3% | [10] 53.5% | [11] 23.7% | [12] 43.9% | [13] 49.7% | [14] 55% | [15] 46.7% | [16] 41.6% | [17] 31.3% | [18] 18.8% | [19] 20% | [20] 43.2%

Nc1nc2ccccc2c2c1S(=O)(=O)c1ccc(Cl)cc1C2=O
inactive: [3] 24.5% | [4] 48.8% | [5] 11.9% | [6] 16.5% | [7] 28.5% | [8] 24.7% | [10] 34.5% | [11] 42% | [12] 48.2% | [13] 11.4% | [15] 16.6% | [16] 17.8% | [17] 19% | [18] 56.9%
active: [1] 1.95% | [2] 7.01% | [9] 8.26% | [14] -15.2% | [19] -10.3% | [20] 3.11%

CCO/C=N/C1=C(C#N)C(c2ccc(Cl)cc2)c2sc3c(F)cccc3c2O1 (stereo not given)
inactive: [1] 35.7% | [2] 89.5% | [3] 42.6% | [4] 51.2% | [5] 45.7% | [6] 67.1% | [7] 64.9% | [8] 35.9% | [9] 51.8% | [10] 73.6% | [11] 14.2% | [12] 75.7% | [13] 79.7% | [14] 66% | [15] 88.1% | [16] 92.3% | [17] 41.3% | [18] 56.5% | [19] 38.1% | [20] 71.5%

COc1ccc(CN2c3ccccc3Sc3ccccc32)cc1F
inactive: [1] 15.9% | [3] 45.1% | [4] 34.6% | [5] 20.1% | [6] 21.2% | [7] 22.3% | [8] 28.5% | [9] 39.9% | [10] 56.8% | [11] 39.8% | [12] 34.4% | [13] 45.2% | [14] 45.6% | [15] 47.4% | [16] 41.8% | [17] 54.4% | [19] 22.1% | [20] 27.3%
active: [2] -4.41% | [18] -1.48%

Nc1n[nH]c2cccc(C#Cc3cccc(NC(=O)c4cc(F)cc(C(F)(F)F)c4)c3)c12
inactive: [1] 74.4% | [2] 48.3% | [3] 98.6% | [4] 104% | [5] 93.7% | [6] 64.1% | [7] 71.7% | [8] 48.1% | [9] 37% | [10] 66.8% | [11] 63.2% | [12] 92.8% | [13] 53.1% | [14] 36.8% | [15] 111% | [16] 64.7% | [17] 104% | [18] 57.1% | [19] 43% | [20] 48.1%

COC(=O)[C@]1(C)CCC[C@]2(C)[C@H]3C[C@H]4C(C(C)C)=C[C@]3(CC[C@H]21)[C@@H]1C(=O)CC[C@H](OCCC#N)[C@@H]14
inactive: [1] 84.9% | [2] 69.6% | [3] 87.6% | [4] 89.6% | [5] 77.6% | [6] 34.5% | [7] 79.4% | [8] 69.3% | [9] 90.3% | [10] 101% | [11] 86.6% | [12] 57.1% | [13] 93.5% | [14] 71.1% | [15] 94.8% | [16] 87.5% | [17] 68% | [18] 105% | [19] 81.5% | [20] 48.6%

Cc1nc2sc(C(=O)Nc3cccc4ccccc34)c(N)c2cc1C(O)c1ccccc1 (stereo not given)
active: [5] 1.5% | [7] -53.1% | [18] -13.7% | [19] 6.95% | [20] 6.27%
inactive: [1] 13.1% | [2] 10.5% | [3] 68.8% | [4] 26.2% | [6] 14.8% | [8] 17.8% | [9] 21.4% | [10] 54.3% | [11] 25.3% | [12] 39.4% | [13] 12.7% | [14] 33.4% | [15] 52.6% | [16] 24.4% | [17] 29.5%

COc1ccc2c(c1)CC[C@H](O)/C2=C/c1cc(OC)c(OC)c(OC)c1
inactive: [1] 13.9% | [3] 19.1% | [4] 38.3% | [5] 13.3% | [6] 17.8% | [8] 31.8% | [9] 18.2% | [10] 61.5% | [11] 43.5% | [12] 38% | [13] 37.6% | [14] 34.3% | [15] 66.6% | [16] 26.4% | [17] 30.5% | [20] 13.5%
active: [2] 0.825% | [7] -40% | [18] -9.18% | [19] 5.74%

CC(C)(C)[Si](C)(C)OC1[C@@H](CNC(=O)NC(=O)NC(N)=O)O[C@@H](n2cnc3c(NC(=O)Nc4ccccc4)ncnc32)[C@H]1O[Si](C)(C)C(C)(C)C (stereo not given in full)
inactive: [1] 94.8% | [2] 10.5% | [3] 84.1% | [4] 98.3% | [5] 69.1% | [6] 41.5% | [7] 91.8% | [8] 87.8% | [9] 56% | [10] 63.5% | [11] 94.8% | [12] 90.5% | [13] 74.6% | [14] 95.2% | [15] 88.9% | [16] 77.3% | [17] 101% | [18] 101% | [19] 71.4% | [20] 54.3%

C=C1C(=O)O[C@H]2[C@H]1CC/C(COC(=O)/C=C\C(=O)NCc1ccc(Cn3c(=O)sn(CCI)c3=O)cc1)=C\CC[C@@]1(C)O[C@@H]21
inactive: [1] 15.6% | [2] 26.3% | [3] 99.1% | [4] 99% | [5] 70% | [6] 69% | [7] 101% | [8] 55.4% | [9] 14% | [10] 40.4% | [11] 75% | [12] 61.7% | [13] 57.9% | [14] 55.1% | [15] 19.4% | [16] 15.9% | [17] 25.7% | [18] 143%
active: [19] -28.2% | [20] 3.38%
